Screening results from PubChem.
The list is not random: actives were taken first. Their share in the collection is about 12%.
Cycloheximide cs: affects cycloheximide protein synthesis inhibition readout, counter-screen; cell reporter, cycloheximide protein synthesis inhibition counterscreen; max response, %; 300,000 tested, 12% active; AID 2314; in the data active means max response mostly above about 13%, no sharp cut-off; inactive means mostly below about 14%; further: read at 38.3 µM for the half of the compounds with a filed dose
LASV entry inh: Lassa virus entry inhibition; Lassa virus pseudotype entry inhibition, cell reporter; Potency, µM (top dose mostly 37.9 µM), most hits filed as inhibitors; 300,000 tested, 1.2% active; calls by dose curve; tested in HEK293 cells; further: nearly all actives have a fitted effect of over 50% in size
Marburg entry inh: Marburg virus entry inhibition; Marburg virus pseudotyped entry inhibition, cell reporter; Potency, µM (highest dose often 37.8 µM), most hits filed as inhibitors; 300,000 tested, 1.8% active; calls by dose curve; tested in HEK293 cells
Shiga toxin inh: blocks Shiga toxin action in Vero cells. Vero cells, Shiga toxin protein synthesis inhibition reporter. inhibition, % at 38.7 µM. 290,000 tested, 9.2% active; in the data active means inhibition mostly above about 28%, no sharp cut-off; inactive means mostly below about 43%
Numbers stand for hits; - = inactive; ? = inconclusive; . = not tested or not shown; + = active, no number.

SMILES	Cycloheximide cs	LASV entry inh	Marburg entry inh	Shiga toxin inh
COc1cc(/C=N/OCC(=O)Nc2ccc(OC(F)F)cc2)ccc1OCc1ccccc1	45.5	?	7.08µM	-
O=C1C=CC(=O)N1c1ccc2c(c1)C(NC(=O)C(F)(F)F)c1ccccc1-2 (stereo not drawn)	.	-	-	.
Cc1ccc(C(=O)Nc2ccc(Br)c(C(F)(F)F)c2)cc1	82.5	?	16.4µM	107.8
COc1ccc(Cc2nc(-c3ccccn3)no2)cc1	41.1	-	?	-
CC(C)(C)C(=O)N1CCN(c2nc3ccc(Br)cc3s2)CC1	23	.	.	31
CC1=C(C(=O)NCc2cccc(Br)c2)C2(CCCCC2)OC1=O	.	-	.	.
C=CCNc1nc(-c2ccc(O)c(C(N)=O)c2)cs1	22.0	-	-	-
Cc1ccc(C)c(Nc2nc3ccccc3[nH]2)c1	.	-	?	.
O=C(COC(=O)c1ccc2c(c1)OCO2)NC1CCCCC1	.	-	?	.
Cc1cc(N2CCN(c3ccccc3)CC2)nc2ccccc12	-	.	.	-
Cc1nc(-c2ccc(NC(=O)C3CCCCC3)cc2)cs1	42.9	?	-	136.8
CC(=O)/C(=N/Nc1ccccc1)Sc1nnc(C(O)c2ccccc2)n1-c1ccccc1 (stereo not drawn)	-	-	-	-
Cc1ccc(NC(=O)c2cc3cc(OC(F)(F)F)ccc3[nH]2)cc1	-	.	.	-
COc1ccc2c(c1)cc1n2CCN=C1N	-	-	10.3µM	-
CC1=C[C@@H](C)OC2(C1)C(=O)N(CC1CC1)c1cccc(Br)c12 (stereo partly drawn)	.	.	-	.
Cc1cc(C)n(-c2ccc(C(=O)Oc3ccc4c(c3)OCO4)cc2)n1	17.6	-	-	32.5
O=C(Nc1ccccn1)c1ccc(NC(=O)c2ccco2)cc1	40.0	-	?	71.5
Cc1ccc(-c2nn(-c3ccccc3)cc2C(=O)N2CCN(c3ccccn3)CC2)cc1	-	-	?	42
CC1(C)C=Cc2cc3ccc(=O)oc3cc2O1	53	.	.	62
Cc1ccccc1S(=O)(=O)Cc1ccc(C(=O)N2CCN(c3ccccc3F)CC2)o1	-	?	?	-
O=C(NCC(c1ccco1)S(=O)(=O)c1cccs1)c1c(F)cccc1F (stereo not drawn)	.	-	.	.
CCOC(=O)c1sc(Nc2nc3ccc(OC)cc3s2)cc1C	41.2	-	-	73.8
Cn1c(=O)cc(Nc2ccccc2)c2c(=O)n(-c3ccccc3)c(=O)n(-c3ccccc3)c21	-	-	-	-
CC(C)(C)C(=O)O/N=C(\N)c1ccc(Br)cc1	-	-	-	-
CNC(=O)C1CCC(Cn2c(=O)c3sccc3n(CC(=O)Nc3ccc(C)cc3C)c2=O)CC1 (stereo not drawn)	.	-	.	.
SMILES	Cycloheximide cs	LASV entry inh	Marburg entry inh	Shiga toxin inh
O=c1[nH]c(S)nc2sc3c(c12)CCCC3	-	.	.	-
CC(C)c1ccc(/C=C/c2[nH]c(=O)[nH]c(=O)c2[N+](=O)[O-])cc1	12.7	.	.	18.8
COc1ccc(C(=O)NCCNc2ccccc2[N+](=O)[O-])cc1	32	.	.	77
Cc1cc(-c2nnc(CCC(=O)NCc3ccc(F)c(F)c3)o2)no1	-	-	-	-
COCCNC(=O)CSc1nc(-c2ccc(C)cc2)nc2c1c(=O)n(C)c(=O)n2C	.	-	.	.
COc1ccc(C(=O)NCc2cccnc2)cc1S(=O)(=O)N1CCCc2ccccc21	19.4	-	?	-
COCCn1c(C)cc(O)c(C(c2ccccc2Cl)N2CCN(c3ccccc3)CC2)c1=O (stereo not drawn)	.	-	.	.
Cc1ccc(-c2cc(C(=O)N3CCCC3)no2)cc1	-	?	?	+
CCOC(=O)c1c(C)[nH]c(-c2csc(C)n2)c1C	33	-	?	62
Cc1ccccc1C(=O)Nc1ccnn1C1CCN(C(C)Cc2ccccc2F)CC1 (stereo not drawn)	-	.	.	-
O=C(C1CCCN(c2ncnc3c2nc2n3CCCCC2)C1)N1CCN(c2ccccc2F)CC1 (stereo not drawn)	-	?	?	-
O=c1oc2ccccc2cc1-c1ccc(O)cc1	118	-	?	69
Cc1cccc(Cn2cccc2CNS(=O)(=O)c2ccc(C)c(C)c2)c1	.	-	.	.
COc1cc(OC)c(NC(=O)Nc2cc(C)on2)cc1Cl	-	.	.	-
CCC(=O)Nc1cccc(NC(=O)c2ccc(Br)cc2)c1	14	-	-	-
COCCNc1nc(N2CCCCC2)c2cnn(C)c2n1	-	.	.	-
CCC(=O)Nc1cc2nn(-c3ccccc3)nc2cc1Cl	43	-	?	80
C#CCN(CC=C)C(=O)c1ccc(OC2CCN(S(=O)(=O)N(C)C)CC2)cc1	37	.	.	62
Cc1csc(NC(=O)c2ccc(OCC3CCCO3)cc2)n1 (stereo not drawn)	14.3	3.55µM	4.47µM	-
Cc1ccc(C(=O)n2c(-c3ccccc3)cnc2SCC(=O)Nc2ccc(C)cc2C)cc1	-	?	?	48.5
CC(C)N(CCO)C(=O)CCc1nnc(Cc2cccc(C(F)(F)F)c2)o1	19.4	-	-	-
CC(C)n1nnnc1SCC(=O)c1ccc2c(c1)OCCO2	35.6	-	-	42.3
COc1ccc(C(=O)/C=C(\C)Nc2ccc(NC(C)=O)cc2)cc1	-	-	-	-
Cc1cc(C)c(C#N)c(SCC(=O)Nc2ccc3c(c2)OCO3)n1	26	-	?	28
COc1ccccc1CNC(=O)C(C)n1c(=O)cc(C(F)(F)F)c2c(C)nn(C)c21 (stereo not drawn)	.	-	.	.
SMILES	Cycloheximide cs	LASV entry inh	Marburg entry inh	Shiga toxin inh
Clc1ccccc1-c1nnc(-c2ccccc2CNc2ccc(Br)cc2)o1	.	-	-	.
O=C(NNS(=O)(=O)c1ccc(Cl)cc1)c1cnn(-c2ccccc2)c1-n1cccc1	-	-	?	-
O=[N+]([O-])c1cccc(-c2cn(-c3ccccc3)c(=S)[nH]2)c1	-	.	.	-
O=C(Nc1ccc(Br)cc1)N1CCc2ccccc2C1	53	-	?	126
COc1cc(C(=O)O)ccc1O	-	-	-	-
CC(C)(C)NC(=O)CSc1nnc(-c2c[nH]c3ccccc23)o1	28.3	.	.	64.8
CCN(CC)C(=O)CSC(=Nc1ccccc1F)NC#N	21.7	-	-	73.2
O=C(COCc1cc(-c2ccc(F)cc2)on1)Nc1cccc(C(F)(F)F)c1	.	-	-	.
O=C(NCCS(=O)(=O)NC1CCCC1)c1ccc(F)cc1	.	-	-	.
CC(=CCO)CCO	.	?	-	.
O=C(NCc1ccc2c(c1)OCO2)c1ccc(Br)s1	12	.	.	-
CC(=O)N1c2ccccc2C2(O)N=C(C)SC12 (stereo not drawn)	12	-	-	-
CCN(CC)c1ccc(/C=N/Nc2cccc(C)c2)c(O)c1	-	-	-	-
Cc1ccc(S(C)(=O)=N/C=C2\C(=O)c3sccc3N(C)S2(=O)=O)cc1 (stereo not drawn)	-	.	.	-
COc1ccc(C(=O)CC(=O)C(=O)Nc2cc(OC)ccc2OC)cc1	-	-	-	-
O=C(NCc1ccccc1)[C@@H]1C[C@H]1[C@@H](NP(=O)(c1ccccc1)c1ccccc1)c1ccccc1	-	1.84µM	?	-
Cc1csc(NC(=O)c2ccco2)c1C(=O)c1ccccc1	-	-	-	-
COc1ccc(C(c2sc3ncnn3c2O)N2CCN(c3ccccc3F)CC2)cc1OC (stereo not drawn)	20.3	.	-	-
COc1cccc(CNC(=O)c2ccc(NC(=O)C3CCCO3)cc2)c1 (stereo not drawn)	-	-	-	-
Cc1ccccc1Cn1ccc(NC(=O)c2nc3ncccn3n2)n1	9.3	-	-	-
